40 molecules from PubChem BioAssay (Tox21) can be followed below.

Results filed as inconclusive are left out. Values without a mark were called inactive. The call rests on the fitted dose curve; in most records, active means well fitted cell-killing curve with a large enough effect in the repeat runs; inconclusive means weak or mixed curves; inactive means flat fitted curve, though single readings scatter.
On the % scale 0 is the no-effect control and ±100 the full control effect.

The test can be described thus: qHTS assay to identify small molecule antagonists of the estrogen receptor beta (ER-beta) signaling pathway - cell viability counter screen (AID 1259382). Further: nearly all actives have a fitted effect of over 55% in size. The following applies: ER-beta-UAS-bla HEK293T viability, CellTiter-Glo luminescence, 16 h; series mostly up to 92.4 µM; activity change, negative = cytotoxicity: at the top concentration. The source says:
U.S. Tox21 Program National Center for Advancing Translational Sciences [NCATS] NIH Chemical Genomics Center [NCGC] U.S. Environmental Protection Agency [EPA] National Institutes of Environmental Health Sciences [NIEHS] National Toxicology Program [NTP] U.S. Food and Drug Administration [FDA] Tox21 Assay Overview: Estrogen receptor (ER), a nuclear hormone receptor, plays an important role in development, metabolic homeostasis and reproduction. Two subtypes of ER, ER-alpha and ER-beta, have similar expression patterns with some uniqueness in both types. Endocrine disrupting chemicals (EDCs) and their interactions with steroid hormone receptors like ER causes disruption of normal endocrine function. To identify the compounds that inhibit ER signaling, an ER-beta-UAS-bla GripTite cell line (Life Technologies, Madison, WI, USA) containing a beta-lactamase reporter gene under the control of an UAS response element was used to screen Tox21 10K compound library. The cytotoxicity of the Tox21 compound library against the ER-beta-bla cell line was tested in parallel by measuring the cell viability using CellTiter-Glo assay in the same wells.
Tox21 Assay Protocol Summary: ER-beta-UAS-bla HEK293T cells were dispensed at 2,000 cells/4 uL of assay medium containing 2% charcoal stripped FBS per well into black wall/clear-bottom 1536-well plates using a Multidrop Combi (ThermoFisher Scientific, Waltham, MA) dispenser. After the assay plates were incubated at a 37C and 5% CO2 for 6 hr, 23 nL of compounds dissolved in DMSO, positive controls or DMSO only was transferred to the assay plate by a Pintool station (Kalypsys, San Diego, CA), followed by addition of 1 uL (1nM as final concentration) of 17-beta-estradiol (E2) in assay medium using a Flying Reagent Dispenser (FRD, Aurora Discovery, San Diego, CA). The plates were incubated at 37C and 5% CO2 for 16 hr. Then 1 uL of LiveBLAzer B/G FRET substrate was added using a Flying Reagent Dispenser, the plates were incubated at room temperature for 2 hours, and fluorescence intensity was measured by an Envision plate reader (PerkinElmer, Shelton, CT). For cell viability readout that measures cytotoxicity, 4 uL/well of CellTiter-Glo reagent was added into the assay plates using a FRD. After 30 min incubation at room temperature, the luminescence intensity in the plates was measured using a ViewLux (PerkinElmer) plate reader.
Background: In qHTS, concentration-response curves come from the screen itself.
Take `COc1ccnc2c1CCCCC2S(=O)c1nc2ccccc2[nH]1` (stereo not given): the “activity change, negative = cytotoxicity” value was -15.4% [at 42.5 µM].

For the molecule `Cc1ccc(S(=O)(=O)NC(=O)NC2CCCC2)cc1`, the “activity change, negative = cytotoxicity” value was -1.93% [at 42.5 µM].

Take `CCCc1ccc(OC)cc1`: the “activity change, negative = cytotoxicity” value is -0.569%.

Take `O=C(Cl)c1cc(Cl)cc(Cl)c1`: the “activity change, negative = cytotoxicity” value is 6.36%.

Consider `CCOc1ccc(NC(C)=O)cc1N`, for which the “activity change, negative = cytotoxicity” value is 1.97%.

Take `O=C(O)CCc1nc2ccccc2[nH]1`: the “activity change, negative = cytotoxicity” value is 22.1% [at 42.5 µM].

As for `CCOC(C)OCC`, the “activity change, negative = cytotoxicity” value is -1.38%.

Regarding `FC(F)(Cl)C(F)(Cl)Cl`, the “activity change, negative = cytotoxicity” value is 1.41%.

With `C[C@]12CCC(=O)C=C1[C@@H]1C[C@@H]1[C@H]1[C@@H]3[C@@H]4C[C@@H]4[C@@]4(CCC(=O)O4)[C@@]3(C)CC[C@@H]12`, the “activity change, negative = cytotoxicity” value was -8.74% [at 42.5 µM].

Take `CCCCOc1ccc(N)cc1`: the “activity change, negative = cytotoxicity” value is -2.87%.

As to `CC1=C(C)C(=O)C(C(CCCCCC(=O)O)c2ccccc2)=C(C)C1=O` (stereo not given), the “activity change, negative = cytotoxicity” value is -18.2% [at 42.5 µM].

As for `O=C(OCCN1CCOCC1)c1cccnc1Nc1cccc(C(F)(F)F)c1`, the “activity change, negative = cytotoxicity” value is -24.6% [at 42.5 µM].

For `C[Si](C)(C)O[Si](C)(C)O[Si](C)(C)C`, the “activity change, negative = cytotoxicity” value is 7.5%.

As to `CCCCCCCCS`, the “activity change, negative = cytotoxicity” value is 4.54%.

On to `Cc1cc(C)c(C)c(O)c1`, for which the “activity change, negative = cytotoxicity” value is 6.9%.

Take `O=Cc1ccc([N+](=O)[O-])cc1`: the “activity change, negative = cytotoxicity” value is -2.85%.

Take `O=P(c1ccccc1)(c1ccccc1)c1ccccc1`: the “activity change, negative = cytotoxicity” value was 0.684%.

Consider `CC/C=C\CCO`, for which the “activity change, negative = cytotoxicity” value is 4.67%.

As to `COc1ccc(CN(CCN(C)C)c2ncccn2)cc1`, the “activity change, negative = cytotoxicity” value is 1.78% [at 42.5 µM].

Regarding `CCCCCCCCCCCC(=O)OCC`, the “activity change, negative = cytotoxicity” value was 1.36%.

Take `O=C1c2ccccc2C(=O)C1c1ccc2ccccc2n1`: the “activity change, negative = cytotoxicity” value was 0.137% [at 42.5 µM].

`Cc1cc(C)n(CO)n1`: the “activity change, negative = cytotoxicity” value is 2.21%.

Consider `O=C(O)c1cc(C(=O)O)c(C(=O)O)cc1C(=O)O`, for which the “activity change, negative = cytotoxicity” value is 2.53%.

Consider `CC(C)Oc1ccccc1O`, for which the “activity change, negative = cytotoxicity” value was -0.189%.

Take `O=C(O)c1ccc2c(c1)nc(C(=O)NC1CCN(C3CC3)CC1)n2Cc1cc(-c2ccc(Cl)s2)on1`: the activity change, negative = cytotoxicity is -12.8% [at 19 µM].

In the case of `FC1(F)C(F)(F)C(F)(F)C2(F)C(F)(C1(F)F)C(F)(F)C(F)(F)C1(F)C(F)(F)C(F)(F)C(F)(F)C(F)(F)C12F` (stereo not given), the “activity change, negative = cytotoxicity” value is 3.19%.

As to `CC(COc1ccccc1)NC(C)C(O)c1ccc(O)cc1` (stereo not given), the “activity change, negative = cytotoxicity” value was -18.3% [at 42.5 µM].

Consider `CCCCCO`, for which the “activity change, negative = cytotoxicity” value was 1.43%.

Consider `CO[C@@H]1COCC[C@@H]1N[C@@H]1CC[C@@](C(=O)N2CCc3ncc(C(F)(F)F)cc3C2)(C(C)C)C1`, for which the “activity change, negative = cytotoxicity” value was 2.68%.

For the molecule `O=C(OCCOCCOCCOC(=O)c1ccccc1)c1ccccc1`, the “activity change, negative = cytotoxicity” value was 2.08%.

On to `O=C1c2ccccc2C(=O)C1c1ccc2cc(S(=O)(=O)O)cc(S(=O)(=O)O)c2n1`, for which the “activity change, negative = cytotoxicity” value was -29.7%.

Consider `Nc1ccc(-c2ccc(F)cc2)cc1`, for which the “activity change, negative = cytotoxicity” value is -0.517%.

Regarding `CCOc1ccc2c(c1)C(C)CC(C)(C)N2` (stereo not given), the “activity change, negative = cytotoxicity” value was 1.21%.

Regarding `Nc1ccc(F)cc1F`, the “activity change, negative = cytotoxicity” value is -1.79%.

Turning to `CC1(C)CC(O)CC(C)(C)N1[O]`, the “activity change, negative = cytotoxicity” value was 5.87%.

For `C=C[Si](OCC)(OCC)OCC`, the “activity change, negative = cytotoxicity” value is -0.203%.

Turning to `CC(C(=O)O)c1ccc(/C=C2\CCCCC2=O)cc1` (stereo not given), the “activity change, negative = cytotoxicity” value was 3.81% [at 42.5 µM].

`c1ccc(CN(Cc2ccccc2)Cc2ccccc2)cc1`: the “activity change, negative = cytotoxicity” value is 3.6%.

As to `C[C@H](N)C(=O)N[C@@H](C)C(=O)NC1[C@H]2CN(c3nc4c(cc3F)c(=O)c(C(=O)O)cn4-c3ccc(F)cc3F)C[C@@H]12` (stereo not given in full), the “activity change, negative = cytotoxicity” value was 0.645% [at 42.5 µM].

Consider `CC(C)(C)c1cc(C=O)cc(C(C)(C)C)c1O`, for which the “activity change, negative = cytotoxicity” value was -9.87% [at 42.5 µM].
